The panel holds about 83,000 compounds, 20% with a hit somewhere; the sample as a whole holds those more often.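 Testing used 96-well plates and a 48-hour single-concentration exposure. Example: -40 means 40% of the starting cells died.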 Unmarked numbers belong to inactive results. Calls of active or inactive are those of the source. How the source made its calls: active means growth percent below 10; inactive means the rest.

Experimental findings from PubChem BioAssay (NCI) are described below.

Test systems include SR leukemia; RPMI-8226 leukemia; OVCAR-8 ovarian; OVCAR-5 ovarian; OVCAR-4 ovarian; SK-OV-3 ovarian; IGROV1 ovarian; OVCAR-3 ovarian; HS 578T breast; NCI/ADR-RES ovarian; T-47D breast; BT-549 breast; MDA-MB-435 melanoma; SW-620 colon; MCF7 breast; HCT-116 colon; KM12 colon; HCC-2998 colon.
Common to all, as to test: NCI-60 one-dose screen, 48 h (100 = growth as untreated, 0 = no growth, -100 = all killed)
Holding throughout (conditions): 10 µM

As to `COc1cc(C2C=C(c3ccc(Cl)c(Cl)c3)N=C3SC(C)=CN32)cc(OC)c1OC` (stereo unspecified), the growth is -11.9% (active) in the assay on SR leukemia; -16.1% (active) with RPMI-8226 leukemia; 73.1% in the assay on OVCAR-8 ovarian; 93.2% in the assay on OVCAR-5 ovarian; 67.8% with OVCAR-4 ovarian; 107% in the assay with SK-OV-3 ovarian. Further, the growth in the assay on IGROV1 ovarian is 85.6%; in the assay with OVCAR-3 ovarian, 79.8%; in the assay on HS 578T breast it was 100%; in the assay with NCI/ADR-RES ovarian, 81.3%; with T-47D breast it was 51.1%; in the assay with BT-549 breast, 58.7%. In addition, the growth in the assay on MDA-MB-435 melanoma was 46.6%; in the assay on SW-620 colon, 50.6%; with MCF7 breast, 24.6%; in the assay on HCT-116 colon, -25.8% (active); in the assay on KM12 colon, 65.1%.

In the case of `COc1ccc(NC(=O)c2sc3nc4c(cc3c2N)C(O)CCC4)cc1` (stereo unspecified), the growth is 67.6% in the assay on SR leukemia; 103% in the assay with RPMI-8226 leukemia; 101% in the assay on OVCAR-8 ovarian; 104% in the assay on OVCAR-5 ovarian; 95.6% in the assay on OVCAR-4 ovarian; 112% with SK-OV-3 ovarian. Also, the growth with IGROV1 ovarian is 106%; in the assay on OVCAR-3 ovarian it was 104%; in the assay with HS 578T breast, 112%; in the assay with NCI/ADR-RES ovarian it was 102%; with T-47D breast, 93.9%; in the assay on BT-549 breast, 97.4%. The growth was 95.8% in the assay with SW-620 colon; 89.6% in the assay on MCF7 breast; 104% with HCT-116 colon; 113% in the assay on HCC-2998 colon; 98% with KM12 colon.

For `Fc1ccc(-c2cc(C(Cl)Cl)no2)cc1`, the growth with SR leukemia is 106%; with RPMI-8226 leukemia, 96.1%; with OVCAR-8 ovarian, 109%; in the assay with OVCAR-5 ovarian, 101%; in the assay on OVCAR-4 ovarian it was 92.2%; with SK-OV-3 ovarian it was 112%. The growth in the assay with IGROV1 ovarian is 106%; in the assay with OVCAR-3 ovarian, 98.2%; in the assay on HS 578T breast, 93%; in the assay with NCI/ADR-RES ovarian it was 108%; in the assay on T-47D breast, 110%; in the assay with MDA-MB-435 melanoma, 97.3%. For the same compound, the growth in the assay with SW-620 colon was 92.1%; in the assay on MCF7 breast, 88.7%; with HCT-116 colon it was 90.3%; in the assay with HCC-2998 colon it was 107%; in the assay with KM12 colon, 94.4%.

Take `O=CNc1c(Cl)cc2c(c1Cl)Cc1cc([N+](=O)[O-])ccc1-2`: the growth with SR leukemia is 57%; in the assay with RPMI-8226 leukemia, 13.9%; in the assay on OVCAR-8 ovarian it was 58.8%; in the assay on OVCAR-5 ovarian, 82.3%; in the assay on OVCAR-4 ovarian it was 50.8%; in the assay with SK-OV-3 ovarian it was 68%. The growth with IGROV1 ovarian was 38.6%; in the assay on OVCAR-3 ovarian it was 41%; in the assay on HS 578T breast, 75.3%; in the assay on NCI/ADR-RES ovarian it was 57.4%; with T-47D breast it was 30.6%; with BT-549 breast it was 95.8%. Further, the growth is 41.4% in the assay with SW-620 colon; 15.3% with MCF7 breast; 6.23% (active) with HCT-116 colon; 92.5% in the assay on HCC-2998 colon; 25.6% with KM12 colon.

Turning to `COc1ccc(-c2csc(NC(=O)CO[N+](=O)[O-])n2)cc1`, the growth is 96.1% with SR leukemia; 106% in the assay with RPMI-8226 leukemia; 96.1% with OVCAR-8 ovarian; 113% with OVCAR-5 ovarian; 103% in the assay on OVCAR-4 ovarian; 108% with SK-OV-3 ovarian. Further, the growth in the assay with IGROV1 ovarian is 97.9%; in the assay with OVCAR-3 ovarian, 101%; in the assay with HS 578T breast, 104%; with NCI/ADR-RES ovarian, 99.6%; with T-47D breast it was 57%; with MDA-MB-435 melanoma it was 106%. Also, the growth in the assay on SW-620 colon is 103%; with MCF7 breast it was 92.6%; with HCT-116 colon, 102%; with HCC-2998 colon it was 105%; in the assay with KM12 colon, 95.8%.

Consider `[O-]c1c[n+](-c2ccc(Cl)cc2)no1`, for which the growth in the assay on SR leukemia is 97.9%; in the assay on RPMI-8226 leukemia it was 101%; with OVCAR-8 ovarian, 106%; with OVCAR-5 ovarian, 96.7%; with OVCAR-4 ovarian, 82.1%; in the assay with SK-OV-3 ovarian, 105%. Besides, the growth in the assay with IGROV1 ovarian was 80.7%; in the assay on OVCAR-3 ovarian, 104%; in the assay on HS 578T breast it was 101%; in the assay on NCI/ADR-RES ovarian, 103%; in the assay on T-47D breast it was 83.5%; with BT-549 breast, 107%. The growth with SW-620 colon was 97.5%; with MCF7 breast, 84.9%; in the assay with HCT-116 colon, 102%; in the assay with KM12 colon it was 95.8%.

As for `COc1ccc(-c2csc(-c3cc(Cl)cc(Cl)c3Cl)n2)cc1`, the growth with SR leukemia is 88.8%; in the assay with RPMI-8226 leukemia, 93.5%; in the assay on OVCAR-8 ovarian, 29.7%; in the assay with OVCAR-5 ovarian it was 109%; in the assay with OVCAR-4 ovarian, 85.2%; in the assay with SK-OV-3 ovarian it was 90.5%. Moreover, the growth in the assay on IGROV1 ovarian was 58.3%; in the assay on OVCAR-3 ovarian, 105%; in the assay on HS 578T breast it was 80.4%; in the assay on NCI/ADR-RES ovarian, 97.1%; with T-47D breast, 50.6%; in the assay on BT-549 breast it was 102%. Moreover, the growth in the assay with SW-620 colon is 46.4%; with MCF7 breast, 56.2%; in the assay on HCT-116 colon, 108%; in the assay on KM12 colon, 86.9%.

For the compound `COc1ccc(-n2nnc3c(sc4ccccc43)c2=O)cc1`, the growth in the assay on SR leukemia is 51.1%; in the assay with RPMI-8226 leukemia, 72%; with OVCAR-8 ovarian it was 29.1%; with OVCAR-5 ovarian, 80.2%; in the assay on OVCAR-4 ovarian it was -46.9% (active); with SK-OV-3 ovarian, -15.6% (active). For the same compound, the growth is -0.829% (active) in the assay with IGROV1 ovarian; 24% in the assay with OVCAR-3 ovarian; 21.4% with HS 578T breast; 52.9% in the assay with NCI/ADR-RES ovarian; 35.5% in the assay with T-47D breast; 102% with BT-549 breast. For the same compound, the growth was 83.9% in the assay with SW-620 colon; 80.4% in the assay with MCF7 breast; 5.85% (active) in the assay on HCT-116 colon; 74.9% with HCC-2998 colon; 70.2% in the assay on KM12 colon.

As for `O=C(N/N=C/c1ccccc1O)c1ccccc1`, the growth was 16.9% with SR leukemia; -30.3% (active) in the assay on RPMI-8226 leukemia; 21.7% in the assay with OVCAR-8 ovarian; 47% in the assay with OVCAR-5 ovarian; 21.4% in the assay with OVCAR-4 ovarian; 40.3% in the assay with SK-OV-3 ovarian. The growth was 22.1% in the assay on IGROV1 ovarian; 10.9% in the assay on OVCAR-3 ovarian; 82.9% in the assay with HS 578T breast; 13.4% in the assay with NCI/ADR-RES ovarian; 25.5% in the assay with T-47D breast; 60.4% with BT-549 breast. The growth in the assay on MDA-MB-435 melanoma is 56.7%; with SW-620 colon, 42.2%; in the assay with MCF7 breast, 3.31% (active); in the assay on HCT-116 colon it was 14.9%; in the assay with KM12 colon it was 35.4%.
